Reference: PubChem BioAssay AID1619 (SRMLSC, 2009)
Hit rate of the full screen: of about 220,000 compounds, about 830 (0.38%) were called active.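 How the source made its calls: active means compound inhibiting the enzyme by more than half at any dose during confirmatory dose-response retesting; inconclusive means strong single-dose inhibitors picked by rank but not retested; inactive means the rest.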 Only a sample is shown. Entries with a potency or affinity are not part of this list.

Target: Leucine aminopeptidase (Plasmodium falciparum (isolate 3D7)) (UniProt Q8IL11)
Test: P. falciparum M17LAP inhibitors, primary screen, biochemical, fluorogenic H-Leu-NHMec substrate, 1536-well (AID 1619);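 further: plate controls were full reaction with DMSO carrier for no effect and no enzyme background for full effect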
Conditions: recombinant M17LAP, H-Leu-NHMec fluorogenic kinetic assay; at 30 µM; hits give high values

Chain of Leucine aminopeptidase (Plasmodium falciparum (isolate 3D7)) (Q8IL11 whole entry, looked up): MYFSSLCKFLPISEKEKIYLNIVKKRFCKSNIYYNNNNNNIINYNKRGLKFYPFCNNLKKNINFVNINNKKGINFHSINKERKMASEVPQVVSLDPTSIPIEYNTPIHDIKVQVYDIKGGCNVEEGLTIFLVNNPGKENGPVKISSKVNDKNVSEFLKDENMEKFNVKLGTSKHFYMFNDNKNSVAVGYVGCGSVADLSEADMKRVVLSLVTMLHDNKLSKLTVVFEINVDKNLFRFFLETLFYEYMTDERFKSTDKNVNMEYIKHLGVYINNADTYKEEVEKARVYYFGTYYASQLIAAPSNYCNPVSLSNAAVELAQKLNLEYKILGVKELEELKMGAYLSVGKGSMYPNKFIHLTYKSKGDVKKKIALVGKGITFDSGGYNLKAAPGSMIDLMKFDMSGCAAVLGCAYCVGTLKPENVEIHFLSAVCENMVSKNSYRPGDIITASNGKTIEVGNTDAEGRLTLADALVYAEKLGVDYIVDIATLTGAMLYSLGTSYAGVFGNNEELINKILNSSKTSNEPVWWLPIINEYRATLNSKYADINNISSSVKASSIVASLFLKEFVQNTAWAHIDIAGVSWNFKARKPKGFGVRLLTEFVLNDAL

inhibition, inactive:
Cc1cc(-c2ccco2)n(CC(=O)NCCN(C)C)n1 -1.86%
CCCCNC(=O)NC12CC3CC(CC(C3)C1)C2 3.38%
S=C(Nc1ccccc1Cl)NC1CC2CCCC(C1)N2C1CC1 (centres undefined) 19.9%
COc1ccc(-c2nc3ccccc3[nH]2)cc1 12.5%
COc1ccc(-c2noc(=O)[nH]2)cc1 -9.72%
O=C(CCn1c(=O)oc2ccccc21)Nc1nccs1 0.79%
Nc1cc(C2CCCC2)nn1-c1ccccc1 16.1%
Cc1nn(CC(=O)NCCCN2CCOCC2)c(C)c1[N+](=O)[O-] 3.72%
COC(=O)NCc1cc2cc(Cl)ccc2[nH]1 8.05%
O=S(=O)(Nc1ccn(-c2ccccc2)n1)c1ccc(Br)cc1 21.4%
O=S(=O)(N/N=C\C=C\c1ccccc1)c1ccc(Br)cc1 31.2%
Cc1ccc(C(=O)Nc2ccccc2C(=O)N2CC3(C)CC2CC(C)(C)C3)cc1 (centres undefined) -0.05%
COc1ccc(C[C@H]2CN3C(=NC[C@@H]3C(C)C)N2C[C@H](C)NC(=O)c2ccc(C)c(Br)c2)cc1 -1.28%
COc1ccc2c(c1OC)C(=O)OC2Nc1nc(-c2cc3cc(Br)ccc3oc2=O)cs1 (centres undefined) -3.55%
COc1ccc2c(c1OC)C(=O)OC2Nc1nc(-c2cc3cc([N+](=O)[O-])ccc3oc2=O)cs1 (centres undefined) 42.4%
CSc1nsc(SC)c1CO -0.7%
CC(=O)Nc1c(O)nc(SCC(=O)Nc2ccc(C(C)=O)cc2)[nH]c1=O 21.4%
Cc1cccc(NC(=O)CSc2nc3c(c(=O)[nH]2)CCCC3)c1C 12.7%
Cc1cccc(NC(=O)CSc2nc3nc(C)cc(C)c3c(=O)[nH]2)c1 15.8%
Cc1cccc(NC(=O)CSc2nc(C)c(Cc3ccccc3)c(=O)[nH]2)c1 -0.73%
CC(=O)Nc1c(O)nc(SCC(=O)Nc2c(C)cccc2C)[nH]c1=O 13.4%
Cc1cccc(NC(=O)CSc2nc3c(c(=O)[nH]2)CCC3)c1C 49.7%
S=c1[nH]ncn1/N=C/c1cccc(Oc2ccccc2)c1 13.2%
Cc1ccc(CNc2ccc(S(=O)(=O)N3CCOCC3)cc2[N+](=O)[O-])cc1 -4.05%
CCCC1C2C(=O)N(c3ccccc3)C(=O)C2ON1c1ccccc1 (centres undefined) -10.4%
CCc1ccc(OC(=O)c2ccn(CC)n2)cc1 2.96%
CCOC(=O)c1c(C)[nH]c(C)c1C(=O)COC(=O)c1ccc(O)cc1 0.26%
Cc1ccc(NC(=O)c2ccccc2-c2ccccc2C(=O)O)cc1C 4.01%
O=C(O)c1ccccc1-c1ccccc1C(=O)Nc1ccccc1 -2.4%
O=C(CSc1nc2ccc(NC(=O)C3CCCCC3)cc2s1)NCC1CCCO1 (centres undefined) 2.95%
O=C(Nc1ccc(N2C(=O)C3CCCCC3C2=O)cc1Cl)c1cccs1 (centres undefined) -2.37%
Cc1cc(C(=O)COC(=O)c2ccc[nH]c2=O)c(C)n1C 14.9%
Cc1cc(C(=O)COC(=O)c2ccc(O)cc2)c(C)n1CCc1ccc(F)cc1 13.2%
Cc1ccc(-n2c(C)cc(C(=O)COC(=O)C3=NNC(=O)CC3)c2C)cc1 30.1%
COCCn1c(C)cc(C(=O)COC(=O)c2ccc[nH]c2=O)c1C 49.1%
Cc1ccc(-n2c(C)cc(C(=O)COC(=O)c3c(C)noc3C)c2C)cc1 0.29%
Cc1cc(C(=O)COc2ccccc2C(N)=O)c(C)n1C1CC1 -2.25%
Cc1cc(C(=O)COC(=O)C2=NNC(=O)CC2)c(C)n1-c1ccccc1 7.43%
Cc1cc(C(=O)COC(=O)c2ccc[nH]c2=O)c(C)n1-c1ccccc1F 8.77%
CCCn1c(SCC(=O)NC(=O)Nc2ccc(C)cc2C)n[nH]c1=O -6.72%
O=C(Cn1ccc([N+](=O)[O-])n1)NCCc1c[nH]c2ccccc12 -5.35%
C=CCn1c(=O)c2ccccc2n2c(SCC(=O)Nc3sc(C(=O)N(CC)CC)c(C)c3C(=O)OCC)nnc12 1.64%
O=C(N/N=C/c1ccc2c(c1)OCO2)c1cc(-c2ccc(F)cc2)nc2ccccc12 8.91%
CCCCn1nnnc1NCc1ccc(N2CCCC2)cc1 2.89%
COc1cccc(-n2cn[nH]c2=S)c1 -0.99%
O=C(NC1CCCC1)C(c1ccc(N2CCOCC2)cc1)N(Cc1ccco1)C(=O)c1ccco1 (centres undefined) 6.04%
COCC(=O)OCC(=O)c1cc(C)n(-c2ccc(Br)cc2)c1C 1.88%
CCC(=O)OCC(=O)c1cc(C)n(-c2ccc(Br)cc2)c1C 0.2%
Cc1ccc(-n2c(C)cc(C(=O)COc3c(CO)cc(F)cc3CO)c2C)cc1C 11.4%
CCOC(=O)c1cc(C)n(-c2ccc(OC)c(OC)c2)c1C 0.75%
COc1cc(C(=O)Nc2ccccc2-c2nnn(CC(N)=O)n2)cc(OC)c1OC -3.22%
C=CCn1c(-c2cccnc2Cl)nc2cc(Cl)c(Cl)cc21 -5.48%
Cc1noc(C)c1C(=O)NCCCc1ccccc1 6.89%
Cc1cc(C(=O)OCC(=O)N2c3ccccc3CC2C)c(C)o1 (centres undefined) -1.01%
Cc1cc(C(=O)OCC(=O)N2CC(C)CC(C)C2)c(C)o1 (centres undefined) 40.9%
O=C(O)c1cc2c(ccc3ccccc32)o1 6.36%
O=C(CN1C(=O)C2C3C=CC(C3)C2C1=O)NCc1ccccc1 (centres undefined) 18.9%
O=C(Cn1ccc2ccccc2c1=O)NCC1COc2ccccc2O1 (centres undefined) 10.9%
Cn1c(=O)oc2cc(S(=O)(=O)N3CCC(C(=O)NCC4COc5ccccc5O4)CC3)ccc21 (centres undefined) 3.08%
Cc1nn(C)c(C)c1S(=O)(=O)N1CCC(C(=O)NCC2COc3ccccc3O2)CC1 (centres undefined) 17.1%
Cn1c(C(=O)O)c(CC(=O)Nc2ccc3c(c2)OCCO3)c2ccccc21 -6.24%
CCC1Oc2ccc(C)cc2N(CC(=O)NCC2COc3ccccc3O2)C1=O (centres undefined) 16.1%
O=C(CCC1COc2ccccc2O1)NCC1COc2ccccc2O1 (centres undefined) 15.9%
Cn1c(=O)cc(SCC(=O)NCC2COc3ccccc3O2)c2ccccc21 (centres undefined) -4.89%
